Experimental data published in PubChem BioAssay (NCATS).
Records with an inconclusive call do not appear. Unmarked numbers belong to inactive results. Calls of active or inactive are those of the source. Calls come from the whole dose curve; as a rule, active = well fitted cell-killing curve with a large enough effect; inconclusive = small, poorly fitted or top-dose-only effect, or effect the other way; inactive = flat fitted curve, though single readings scatter.

What follows are compounds tested on Es-2 (assay: Primary qHTS to identify gynecologic anti-cancer compounds using libraries of approved drugs and bioactive compounds (AID 1345084; note: nearly all actives have a fitted effect of over 55% in size)). Conditions: Gynecologic cancer cell panel viability, ATPlite luminescence, 48 h; series mostly up to 57.5 µM; activity change, negative = cytotoxicity: at the top concentration.
In short: (§1)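 ATP-based viability (ATPlite), 1,000 cells/well, 16 h pre-incubation, 48 h compound at 37 C, 5% CO2, 15 min RT before read.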
% is set by controls: 0 for no effect and ±100 for the full control effect; potency is the fitted concentration of half-maximal effect.

Point of comparison: `CC1(CO)CC2C(O)C3=C(CC(C)(O)C2C1)C(=O)OC3` (centres undefined), “activity change, negative = cytotoxicity” value 1.67%. Against it:
- Cn1ccc(NC(=O)c2cc(Oc3ccc(C(=O)N4CCC4)c(F)c3)c3c(c2)OC(C)(C)C3)n1 — higher, 6.04%
- COc1ccc2nc3n[nH]c(C)c3c(NCCOCCO)c2c1 — higher, 19%
- CC(=O)Nc1cccc(Nc2ncnc(N3CCC(OCc4ccc(OC(F)(F)F)cc4)CC3)n2)c1C — lower, -21.8%
- COc1ccccc1C(=O)Nc1cc2c(cc1N1CCCC1)n(C)c(=O)n2C — higher, 4.92%
- Clc1cccc(COc2cncc(N3CCNCC3)n2)c1 — lower, -2.82%
- CCOc1cn(-c2ccc(F)cc2C)nc1C(=O)Nc1ccc(Oc2ccnc3cc(OC)c(OC)cc23)c(F)c1 — higher, 10.9%
- O=C(Nc1ccccc1Br)NC1CCN(c2ccc(C(F)(F)F)cn2)C1 (centres undefined) — higher, 3.84%
- COc1cccc(NCCC2(c3ccccc3)CC(C)(C)OC(C)(C)C2)c1 — lower, -5.13%
- Cc1c(OCc2cccc(-c3ccc(C(=O)O)cc3)c2)cc2c(c1C)C(=O)C(C1CCCC1)C2 (centres undefined) — higher, 9.44%
- CC1(NC(=O)c2ccc(C#Cc3cccc(F)c3)cn2)COC1 — higher, 3.35%
- O=C(NCCN1CCC(n2c(=O)[nH]c3ccccc32)CC1)c1cc2cc(F)ccc2[nH]1 — lower, -1.82%
- CCN1CCC[C@@H]1CNC(=O)c1ccc2c(c1)NC(=O)c1cccc(C)c1S2 — higher, 7.74%
- C[C@@H](Nc1ncnc2[nH]c(-c3ccc(O)cc3)cc12)c1ccccc1 — lower, -11.8%

Point of comparison: `CC1=CC2/C=C(\C)CCC3OC(C)(C)OC3CCC(=O)C23C(=O)NC(CC(C)C)C3C1C` (centres undefined), “activity change, negative = cytotoxicity” value -0.734% [at 25.3 µM]. Against it:
- C=C(C(=O)OC[C@H]1O[C@@H](OC(=O)/C=C/c2ccccc2)[C@H](O)[C@@H](O)[C@@H]1O)C(O)CO (some centres undefined) — lower, -7.92% [at 25.3 µM]

In the case of `C=CC(C)(O)CC/C=C(/C)COC(=O)C(C)C1CCC(C)(C=C)O1` (centres undefined), the “activity change, negative = cytotoxicity” value is reported as 6.58% [at 38.5 µM].

For `Cn1cc(-c2ccc(S(=O)(=O)n3ccc(/C=C/C(=O)Nc4ccccc4N)c3)cc2)cn1`, the Potency was 8.91 µM (active).
With `CCN(Cc1cc(Nc2nc(C)cn3c(-c4cn[nH]c4)cnc23)sn1)C(C)(C)CO` the Potency was 3.16 µM (active).
In the case of `O=C(NNc1nc2cc(F)ccc2n2cccc12)c1cnccn1`, the Potency is reported as 7.08 µM (active).

The compounds below were run on HeLa in the same assay as above. Conditions: Gynecologic cancer cell panel viability, ATPlite luminescence, 48 h; series mostly up to 57.5 µM; activity change, negative = cytotoxicity: at the top concentration.
In short: as §1

Point of comparison: `COc1ccc(NC(=O)c2ccc(C(=N)N(C)C)cc2)c(C(=O)Nc2ccc(Cl)cn2)c1`, “activity change, negative = cytotoxicity” value 10.6%. Against it:
- Cc1ccnn1-c1ccc(C(=O)N2CCN(S(=O)(=O)c3ccc(Cl)c(C(F)(F)F)c3)CC2)cc1 — lower, -3.7%
- Fc1ccc(N2CCCCC2)c(NC(=S)c2ccncc2)c1 — lower, 4.95%
- O=C(Cc1c(F)cccc1F)Nc1cc(OCc2ccc(Cl)cc2)ccn1 — lower, -2.69%
- CCN(c1cc(-c2ccc(CN3CCOCC3)cc2)cc(C(=O)NCc2c(C)cc(C)[nH]c2=O)c1C)C1CCOCC1 — lower, -1.84%
- CCOc1cc(C(C)(C)C)ccc1C1=NC(C)(c2ccc(Cl)cc2)C(C)(c2ccc(Cl)cc2)N1C(=O)N1CCN(CCCS(C)(=O)=O)CC1 (centres undefined) — lower, -22.1%
- COc1ccc(S(=O)(=O)N2CCC[C@H]2C(=O)Nc2cc(C)cc(C)c2)cc1 — higher, 17.6%
- CN(C)C(=O)Nc1cc(-c2ccccc2)ccc1N(C)C — lower, 0.471%
- Nc1nccc(-c2c(-c3ccc(F)cc3)ncn2C2CCCCC2)n1 — lower, 1.62%
- CC(C)c1cc(-c2ccc(F)c3ccccc23)nc(N)n1 — lower, 2.79%
- CNc1cccc(CCOc2ccc3c(c2)CN(CC(F)(F)F)C(=O)[C@H](CC(=O)O)C3)n1 — lower, -24.4%
- Cn1ccc(NC(=O)c2cc(Oc3ccc(C(=O)N4CCC4)c(F)c3)c3c(c2)OC(C)(C)C3)n1 — higher, 23.4%
- CC(=O)Nc1cccc(Nc2ncnc(N3CCC(OCc4ccc(OC(F)(F)F)cc4)CC3)n2)c1C — lower, -1.26%
- COc1ccccc1C(=O)Nc1cc2c(cc1N1CCCC1)n(C)c(=O)n2C — lower, 0.791%
- Clc1cccc(COc2cncc(N3CCNCC3)n2)c1 — lower, -12.9%
- CCOc1cn(-c2ccc(F)cc2C)nc1C(=O)Nc1ccc(Oc2ccnc3cc(OC)c(OC)cc23)c(F)c1 — lower, -0.225%
- O=C(Nc1ccccc1Br)NC1CCN(c2ccc(C(F)(F)F)cn2)C1 (centres undefined) — lower, 0.0737%
- COc1cccc(NCCC2(c3ccccc3)CC(C)(C)OC(C)(C)C2)c1 — lower, -14.3%
- Cc1c(OCc2cccc(-c3ccc(C(=O)O)cc3)c2)cc2c(c1C)C(=O)C(C1CCCC1)C2 (centres undefined) — lower, -13.3%
- CC1(NC(=O)c2ccc(C#Cc3cccc(F)c3)cn2)COC1 — lower, -15.9%
- O=C(NCCN1CCC(n2c(=O)[nH]c3ccccc32)CC1)c1cc2cc(F)ccc2[nH]1 — lower, 2.96%
- NC(=O)CCCSc1nc(N)nc(-c2c(Cl)cc3c4c(cccc24)COC3)n1 — lower, -15.3%
- Cc1c(C(=O)Nc2ccc(N3CCC(N4CCOCC4)CC3)c(C#N)c2)cnn1-c1ccc(Cl)cc1 — lower, -24.5%
- CCN1CCC[C@@H]1CNC(=O)c1ccc2c(c1)NC(=O)c1cccc(C)c1S2 — lower, 7.51%
- O=C(CNC(=O)c1cccc(C(F)(F)F)c1)N[C@@H]1CCN(Cc2ccc(Cl)cc2)C1 — lower, -3.85%
- CC(=O)NC(C)c1cnc(-c2cnc(Oc3ccc(OC(C)C)cc3)s2)s1 (centres undefined) — lower, -12.6%
- O=C(NNc1nc2cc(F)ccc2n2cccc12)c1cnccn1 — lower, 3.9%
- CC1(CO)CC2C(O)C3=C(CC(C)(O)C2C1)C(=O)OC3 (centres undefined) — lower, -0.876%

Point of comparison: `C=C(C(=O)OC[C@H]1O[C@@H](OC(=O)/C=C/c2ccccc2)[C@H](O)[C@@H](O)[C@@H]1O)C(O)CO` (some centres undefined), “activity change, negative = cytotoxicity” value 3.33% [at 25.3 µM]. Against it:
- C/C=C(/C)C(=O)O[C@@H]1C[C@@H](OC(=O)CC(C)C)C2(C)C3C(=O)C=C(C)C2C3C1(C)C (some centres undefined) — lower, 0% [at 25.3 µM]
- CC1=CC2/C=C(\C)CCC3OC(C)(C)OC3CCC(=O)C23C(=O)NC(CC(C)C)C3C1C (centres undefined) — lower, -4.43% [at 25.3 µM]

Point of comparison: `C=CC(C)(O)CC/C=C(/C)COC(=O)C(C)C1CCC(C)(C=C)O1` (centres undefined), “activity change, negative = cytotoxicity” value -1.23% [at 38.5 µM]. Against it:
- OC[C@H]1O[C@@H](OC/C=C/c2ccc(O)cc2)[C@H](O)[C@@H](O)[C@@H]1O — lower, -1.45% [at 38.5 µM]

With `Cn1cc(-c2ccc(S(=O)(=O)n3ccc(/C=C/C(=O)Nc4ccccc4N)c3)cc2)cn1` the Potency was 10 µM (active).
